Our source for the growth values is PubChem BioAssay (NCI).

The panel holds about 83,000 compounds, 20% with a hit somewhere; the sample as a whole holds those more often.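 Negative percent growth values reflect cell death: -40 means 40% of the cells present at the start died, and -100 means all died.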 Active and inactive are the calls of the source. Rule for the calls: active = growth percent below 10; inactive = the rest.

For the assay, the system named is MDA-MB-468 breast. The experiment in a line: NCI-60 one-dose screen, 48 h (100 = growth as untreated, 0 = no growth, -100 = all killed). The conditions noted are these: 10 µM unless noted.
Consider `CCOC(=O)C1C(=O)C=C(c2cnccn2)CC1c1ccc(OC)c(OC)c1` (stereo not given), for which the growth was 108% (inactive).
The result for `COC(=O)c1c2c(c(C)[n+]([O-])c1C)C(=O)C=C(NCc1cccc(OC)c1)C2=O` reads -67.8% (active); that for `COc1cc(Cc2cc(-c3ccc(Cl)cc3)n[nH]c2=O)ccc1O`, 73.9% (inactive); that for `O=C(NC[C@H](O)CN1CCc2ccccc2C1)c1cc(NC2COC2)ncn1`, 115% (inactive).
The result for `CCCc1cc2cc(-n3nc(C)c4c3CC(C)(C)CC4=O)cc(NC3CCSCC3)c2c(=O)[nH]1` reads 14.3% (inactive).
